Results from PubChem BioAssay.
Unmarked numbers belong to inactive results. No rule for the calls is given here.

Test: inhibition of PAO1 biofilm formation – strain PAO1, LB-PBS medium, absorbance 600 nm, primary screen (AID 1176); also: test concentration not given here
Details: P. aeruginosa PAO1 growth/biofilm, A600, 12 h; higher = more signal

Question: With `[N-]=[N+]=Nc1ccccc1C[C@]1(C(=O)NCc2ccccc2)COC(c2ccc(OCCCO)cc2)=N1` as the molecule, how does the z-score read?
Answer: -0.0837

Question: Which z-score does the source give for `C=CCNC(=O)[C@H]1[C@@H]2C(=O)O[C@@H](c3ccccc3)[C@@H](c3ccccc3)N2[C@@H](c2ccc(OCCO)cc2)[C@]12C(=O)Nc1ccc(C#CCNC(N)=O)cc12` here?
Answer: 1.99

Question: With `CCOC(=O)C[C@H]1[C@H](OC(=O)c2ccccc2-c2ccccc2)[C@@H](NC(=O)c2ccc3ccccc3n2)c2cc(OCCCO)ccc2N1C(=O)c1ccccc1` as the molecule, how does the z-score read?
Answer: -0.165

Question: With `C[C@@H]1ON(c2ccc(I)cc2)[C@H](c2ccc(OC(=O)OC(C)(C)C)cc2)[C@H]1C(=O)N1C(=O)OC[C@H]1Cc1ccccc1` as the molecule, how does the z-score read?
Answer: 0.294

Question: For `CN1C(=O)[C@@H]2[C@@H](CC(COc3ccccc3)=C([C@H](O)CCc3ccccc3)[C@@H]2CO)C1=O`, which z-score is on record?
Answer: -0.104

Question: For `NC(=O)N1C(=O)C2C(C1=O)C1C=C(CCCO)C2C(C2CC2)N1Cc1cccc(OC(F)(F)F)c1` (stereo not given), which z-score is on record?
Answer: -0.0585

Question: Which z-score does the source give for `O=C(N1CCOCC1)[C@@]1(CCS(=O)(=O)c2ccccc2)N=C(c2ccc(OCCCO)cc2)O[C@H]1c1ccccc1` here?
Answer: 1.02

Question: For `C=C(COC)C(=O)CC[C@H](OC(C)=O)c1ccc(OCCO)cc1`, which z-score is on record?
Answer: -0.116

Question: For `COc1ccc(C(O)C2C=CC3C(=O)N(c4ccccc4)C(=O)C3N2Nc2ccccc2)cc1` (stereo not given), which z-score is on record?
Answer: 0.571

Question: Which z-score does the source give for `O=C1C2C=CC(C(O)C=Cc3ccc([N+](=O)[O-])cc3)N(Nc3ccccc3)C2C(=O)N1c1ccccc1` (stereo not given) here?
Answer: 1.1
